The list is not random: actives were taken first. Their share in the collection is about 14%.
Pf growth 48h – inhibits P. falciparum growth in the first generation, 48 h | P. falciparum luciferase growth in erythrocytes, 48 h | Potency, µM (top dose mostly 28.7 µM), for the others: top-dose activity change, negative = inhibition, hits mostly inhibitors | 310,000 compounds, 5.9% hits | AID 504832; also: potency is read from the fitted curve at half-maximal effect; % is scaled to controls: 0 for no effect and ±100 for the full control effect
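Erythrocytes infected with P. falciparum carrying an integrated firefly luciferase reporter (2% hematocrit, 0.1% parasitemia final) were exposed to compounds in RPMI 1640 with 0.5% Albumax at 37 C, 5% CO2. Growth inhibition was scored as reduced luminescence.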
MARV entry inh – inhibitors of Marburg virus binding or cell entry | AID 540276 | 300,000 compounds, 1.8% hits | Potency, µM (series often up to 37.8 µM), inactives show top-dose activity change, negative = inhibition, usual class: inhibitors | Marburg virus pseudotyped entry inhibition, cell reporter; calls by dose curve; tested in HEK293 cells; also: potency is read from the fitted curve at half-maximal effect; % is scaled to controls: 0 for no effect and ±100 for the full control effect
HCMV inh – blocks human cytomegalovirus replication; HFF cells, HCMV-luciferase reporter, 72 h; stronger effect = lower value; activity change, negative = inhibition, % at 57.5 µM; 410,000 compounds, 4.5% hits; AID 1259415; in the data active = activity change below about -60%; inconclusive = no clear call, values can overlap the other calls; inactive = above about -39%; also: % is scaled to controls: 0 for no effect and ±100 for the full control effect
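Human foreskin fibroblasts infected with luciferase-reporter HCMV at MOI 1 PFU/cell, compounds at two doses. Luciferase measured 72 h post infection; normalized to buffer-only basal and Salinomycin (10uM) controls.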
Pf growth 96h – P. falciparum growth inhibition at 96 hour, primary screen for plastid delayed-death inhibitors; Potency, µM (titrated, usually from 28.7 µM), for inactives: at the top dose activity change, negative = inhibition, hits mostly inhibitors; AID 504834; 320,000 compounds, 6.9% hits; P. falciparum luciferase reporter growth, 96 h; also: potency is read from the fitted curve at half-maximal effect; % is scaled to controls: 0 for no effect and ±100 for the full control effect
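Compounds incubated with erythrocytes infected by luciferase-expressing P. falciparum (2% hematocrit, 0.05% parasitemia final) for 96 hours, 37 C in 5% CO2. Growth inhibition scored as decreased luciferase luminescence.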
Lassa entry inh – blocks Lassa virus binding to or entry into cells; Potency, µM (highest dose often 37.9 µM), without a hit: top-dose activity change, negative = inhibition, most hits filed as inhibitors; AID 540256; 300,000 compounds, 1.2% hits; Lassa virus pseudotype entry inhibition, cell reporter; calls by dose curve; tested in HEK293 cells; also: potency is read from the fitted curve at half-maximal effect; % is scaled to controls: 0 for no effect and ±100 for the full control effect; nearly all actives have a fitted effect of over 50% in size
HCV inhibitor – inhibitors of hepatitis C virus infection; Huh7.5.1 HCVcc-Cre infection, luciferase reporter, 44 h; Potency, µM (series often up to 41.8 µM), inactives show top-dose activity change, negative = inhibition, actives largely listed as inhibitors; 340,000 compounds, 3.4% hits; AID 651820; also: potency is read from the fitted curve at half-maximal effect; % is scaled to controls: 0 for no effect and ±100 for the full control effect
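Cells seeded at 1,000/well and cultured 4 h, then compounds added followed by HCVcc-Cre virus (~0.5 moi). After 44 h further culture, luciferase substrate was added, plates held 15 min at room temperature, and luminescence read for 15 sec.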
HCV confirm – HCV inhibition, cherry-pick confirmation; 640 compounds, 78% hits; Potency, µM (titrated, usually from 41.8 µM), without a hit: top-dose activity, negative = inhibition, most hits filed as inhibitors; AID 720575; shares compounds with HCV inhibitor; HCVcc-Cre infectious virus cell assay, luciferase, inhibition; also: potency is read from the fitted curve at half-maximal effect; nearly all actives have a fitted effect of over 80% in size
HCV cytotox – toxic to HCV host cells, flagging false HCV inhibitors | 640 compounds, 22% hits | Potency, µM (series often up to 41.8 µM), inactives show top-dose activity change, negative = cytotoxicity, most hits filed as inhibitors | HCV host cell line cytotoxicity counterscreen | shares compounds with HCV inhibitor;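 also: potency is read from the fitted curve at half-maximal effect; 44 h compound exposure; % is scaled to controls: 0 for no effect and ±100 for the full control effect; nearly all actives have a fitted effect of over 55% in size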
* hit, by the source's call; ? = inconclusive; . = not tested or not shown; [ ] = remark or other dose. Unless noted, calls follow the shape of the dose curve; as a rule, active = well fitted curve in the direction sought with a large enough effect; inconclusive = small, poorly fitted or top-dose-only effect, or another doubt; inactive = no such curve, though single readings can be large; an effect the other way counts as inactive or inconclusive.

SMILES	Pf growth 48h	MARV entry inh	HCMV inh	Pf growth 96h	Lassa entry inh	HCV inhibitor	HCV confirm	HCV cytotox
COc1cc2nc(SCc3ccc(C(F)(F)F)cc3)n(Cc3cccs3)c(=N)c2cc1OC	?	-10.1%	-6.6	0.0%	18.1%	6.6%	.	.
COC(=O)c1ccc(/C=C/C(=O)c2ccc(OC)cc2)cc1	10.5%	4.7%	84.6	-19.8%	2.8%	?	.	.
O=S(=O)(c1ccccc1)N1CCN=C1SCc1ccccc1	?	?	-20.4	-2.8%	-22.9%	1.5%	.	.
CSc1ncc(Cl)c(C(=O)Nc2nnc(SC/C=C/c3ccccc3)s2)n1	19.4%	1.3%	-8.2	.	26.0%	?	.	.
CCCCC(=O)Nc1ccc(NC(=O)c2ccc3c(c2)OCO3)cc1OC	49.7%	3.4%	16.7	?	14.5%	2.51µM*	?	17.9%
O=C(CCl)Nc1cc2[nH]c(=O)[nH]c2cc1Br	2.33µM*	?	-105.4*	7.38µM*	?	6.31µM*	15.8µM*	?
COc1cc(OC)cc(-c2c(-c3cccs3)c3cc(-c4ccc5[nH]ccc5c4)ccc3n2C)c1	6.57µM*	.	-8.7	2.33µM*	.	11.2µM*	14.1µM*	7.4%
CC(C)Cc1ccc(C(C)C(=O)Nc2ccccc2O)cc1 (stereo not given)	?	?	-82.0*	-29.6%	?	4.47µM*	4.45µM*	9.95µM*
CCCc1cc(=O)oc2cc(C)cc(OC(C)C(=O)NCC3CCC(C(=O)O)CC3)c12 (stereo not given)	0.0%	.	6.1	?	.	10.7%	.	.
COc1ccc(C[C@H]2NC[C@H](O)[C@H]2OC(C)=O)cc1	.	.	-98.1*	.	.	?	7.05µM*	-12.1%
Cc1cccc(OCC(=O)Nc2ccc3c(c2)nc(CCN2CCN(C)CC2)n3C)c1	?	16.5%	?	?	13.7%	-19.3%	.	.
Cc1cccc(-c2nc(Cn3c(=O)cc(-c4ccccc4)c4c(C)nn(C)c43)c(C)o2)c1	.	.	2.0	.	-19.1%[46.1 µM]	.	.	.
C=CCNC(=O)c1ccc(Cn2c(=S)[nH]c3cc4c(cc3c2=O)OCO4)cc1	8.6%	-14.1%	-25.7	142.7%	-12.8%	?	2.5µM*	20.8%
CCCC(=O)NNc1c2ccccc2nc2ccccc12	-25.7%	23.4%	-9.1	9.28µM*	-0.4%	1.41µM*	0.56µM*	0.499µM*
CCc1cccc(CC)c1NC(=O)CN(C)S(=O)(=O)c1ccc2c(c1)n(C)c(=O)c(=O)n2C	.	-19.7%[46.1 µM]	-8.2	.	13.6%[46.1 µM]	.	.	.
CCn1c2c(c(=N)c3ccccc31)CCC2	?	-26.1%	-77.1*	?	-0.6%	8.91µM*	25µM*	?
Cc1noc(C)c1-c1ccc(C(=O)NCCc2ccccc2)c2occc12	.	.	191.8	.	.	.	.	.
Clc1cccc(-c2cc3nc4c(c(N5CCOCC5)n3n2)CCCC4)c1	?	?	-20.0	.	-19.6%	?	14.1µM*	-10.5%
Cc1ccc(C(=O)Nc2ccccc2N2CCCCC2)cc1[N+](=O)[O-]	-18.0%	.	-11.8	?	.	2.24µM*	15.8µM*	28µM*
CCCCN1CC(COCc2ccccc2)Oc2cccc(N3CCCC3)c2S1(=O)=O (stereo not given)	.	.	-9.6	.	.	?	.	.
COC(=O)[C@@]12CCCCN1[C@H](c1ccc(SC3CCCCC3)cc1)[C@@H]1C(=O)N(C)C(=O)[C@@H]12	?	.	-12.1	36.9%	.	3.1%	.	.
O=C(NC1(C(F)(F)F)Oc2ccccc2O1)N1CCC2(CC1)OCCO2	-15.2%	?	41.2	?	-25.4%[14.3 µM]	?	?	?
Cc1cc(Oc2ccc(N)cn2)ccc1Cl	23.9%	8.1%	99.4	3.2%	-3.6%	?	?	48.6%
C=C(C)COc1ccc(-c2nc(N)ncc2Oc2ccccc2OCC)c(O)c1	?	?	25.3	-70.5%	?	4.47µM*	25µM*	34.7%
Cc1cccc(N2CCc3c2nc2ccccc2c3N)c1	?	?	86.8	10.4µM*	-2.7%	8.91µM*	22.3µM*	-24.3%
SMILES	Pf growth 48h	MARV entry inh	HCMV inh	Pf growth 96h	Lassa entry inh	HCV inhibitor	HCV confirm	HCV cytotox
COCCCNc1nc2c(c(=O)n(C)c(=O)n2C)n1Cc1cccc(OC)c1	-24.4%	-27.3%[46.1 µM]	22.1	?	-24.2%	?	.	.
COc1cc2c(cc1NC(=O)COC(=O)/C=C/c1ccc([N+](=O)[O-])cc1)oc1ccccc12	7.7%	.	-33.1	23.1%	.	?	?	22.9%
CSc1nc2cc(Oc3cccc(Cl)c3Cl)c(Cl)cc2[nH]1	6.75µM*	.	-26.9	12µM*	.	7.94µM*	?	25.6%
O=C(NCC1CCCO1)c1cc2c([nH]c3ccccc32)c(-c2cccc(Br)c2)n1 (stereo not given)	?	.	-72.3*	3.7µM*	.	2µM*	14.1µM*	37.2%
COc1cnn(-c2ccccc2)c(=O)c1SCc1ccc(Cl)cc1Cl	?	-12.8%	?	?	0.5%	-16.7%	.	.
COc1ccc(S(=O)(=O)N(C)C)cc1NC(=O)C1CCN(c2ncnc3sc(C)c(C)c23)CC1	.	.	?	.	.	8.91µM*	8.87µM*	?
CCN1CCN(S(=O)(=O)c2cc(OCC(=O)NC3CCCCC3)c(C)cc2Cl)CC1	2.08µM*	?	-65.0*	2.4%	-25.9%	7.08µM*	3.96µM*	7.05µM*
Cc1ccc(CNC(=O)C(CC(C)C)NS(=O)(=O)c2ccc3c(c2)oc(=O)n3C)cc1 (stereo not given)	.	-1.2%[46.1 µM]	8.8	.	-7.4%[46.1 µM]	.	.	.
CCOC(=O)c1ccccc1NC(=O)CSc1nc2ncccc2[nH]1	.	.	-29.8	.	3.6%[46.1 µM]	.	.	.
O=C(CN(Cc1ccccc1)C1=NCCS1)c1ccc(Cl)cc1	-2.3%	?	-15.7	?	13.0%	6.31µM*	8.87µM*	-7.4%
CCCCN1CC(c2nc3ccccc3n2CCCCOc2cc(C)ccc2C)CC1=O (stereo not given)	.	?	25.0	.	7.7%[46.1 µM]	.	.	.
COC(=O)c1ccccc1C[C@]1(C(=O)OC)C=C[C@H](C)[C@@H](c2ccccc2)N1C(=O)C(F)(F)F	.	-16.1%[14.2 µM]	.	.	?	.	.	.
Cc1ccc2c(c1)C(=O)C(=O)N2Cc1ccccc1	.	.	-27.9	.	.	-13.0%	.	.
O=C(Nc1cc(C(F)(F)F)ccc1N1CCCCC1)c1ccc(Br)o1	?	-25.7%	-12.1	?	-17.0%	5.01µM*	14.1µM*	8.5%
Cc1ccccc1Cn1c(=O)n(CCCCC(=O)NCCc2ccccc2)c(=O)c2ccccc21	.	-22.5%[46.1 µM]	0.9	.	-0.4%[46.1 µM]	.	.	.
COC(=O)c1ccc(OCC(O)CN2CCN(CC(O)COc3ccc(C(=O)OC)cc3)CC2)cc1 (stereo not given)	?	.	-20.0	76.9%	.	?	.	.
C=C(C)c1cccc(C(C)(C)NC(=O)Nn2cnnc2)c1	-11.4%	-7.5%	8.0	?	?	17.2%	.	.
CCOc1ccc(NC(=O)CN(c2ccc(C)cc2)S(=O)(=O)c2cccs2)cc1	.	-2.4%[46.1 µM]	-0.2	.	-20.4%[46.1 µM]	.	.	.

Screens deposited in PubChem BioAssay by National Center for Advancing Translational Sciences (NCATS).
